From PubChem
Shown are actives, neighbours in structure and some others; about 17% of the full set was active somewhere.
TDP1 cell noCPT – qHTS for Inhibitors of human tyrosyl-DNA phosphodiesterase 1 (TDP1): qHTS in cells in absence of CPT; DT40 Tdp1-/- hTDP1 cells, no CPT, ATP luminescence, 48 h; Potency, µM (top dose mostly 46.2 µM), inactives show at the top dose activity change, negative = growth inhibition, hits mostly inhibitors; AID 686978, 2013; 420,000 tested, 15% active; also: % is scaled to controls: 0 for no effect and ±100 for the full control effect; nearly all actives have a fitted effect of over 55% in size
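Readout: luminescence from CellTiter-Glo after 30 min in the dark at RT. Cells: DT40 Tdp1-/- with stable hTDP1, 400/well. Exposure: compounds alone, ≥48 hr, 37 °C.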
HepG2 tox – HepG2 cytotoxicity, counter-screen for TGF-b inhibitors. HepG2 CAGA-GFP viability, ATP luminescence, 18 h. Potency, µM (titrated, usually from 46.1 µM), without a hit: at the highest dose activity change, negative = cytotoxicity, hits mostly cytotoxic. 410,000 tested, 0.76% active
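CellTiter-Glo luminescence gave cytotoxicity after 18 hours at 37 degrees C. The cells were HepG2 CAGA-GFP in 1% FBS DMEM, stimulated with 500 pg/mL TGF-beta after compound addition. %Activity was normalised to no-cell wells (complete cell-killing) and DMSO (no toxicity), and curves were fitted and classified.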
ATXN viability – viability counter-screen for ATXN expression inhibitors | Potency, µM (titrated, usually from 56.7 µM), usual class: cytotoxic | S2 cells (HEK-293 line with an ATXN2-luciferase reporter) viability, CellTiter-Fluor protease fluorescence, 24 h | 400,000 tested, 0.49% active; also: nearly all actives have a fitted effect of over 40% in size
TGFb SMAD3 inh – TGF-b pathway inhibition; HepG2 CAGA-GFP TGF-b/SMAD3 reporter, GFP fluorescence, 18 h; TGF-beta stimulated, 500 pg/mL final; Potency, µM (doses to about 46.1 µM), for inactives: at the highest dose activity, negative = inhibition, usual class: inhibitors; 410,000 tested, 1.2% active; also: % is scaled to controls: 0 for no effect and ±100 for the full control effect; nearly all actives have a fitted effect of over 65% in size
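TGF-beta reporter screen: HEPG2 CAGA-GFP, 1% FBS, 500 pg/mL TGF-beta final, 18 h; per-cell GFP summed per well; curves fitted and categorized by class.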
DT40 TDP1 CPT – growth inhibition of DT40 Tdp1-/-;hTDP1 cells with camptothecin (screen for TDP1 inhibitors). Potency, µM (top dose mostly 46.2 µM), without a hit: at the highest dose activity change, negative = growth inhibition, hits mostly inhibitors. chicken DT40 Tdp1-/-;hTDP1 cells + 20 nM CPT, ATP luminescence, 48 h. 420,000 tested, 12% active. AID 686979; also: % is scaled to controls: 0 for no effect and ±100 for the full control effect; nearly all actives have a fitted effect of over 55% in size
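Cell growth measured by CellTiter-Glo luminescence after a minimum 48 h, 37 C compound exposure with 20 nM CPT in Tdp1-knockout DT40 cells stably expressing hTDP1, seeded 400/well; qHTS titration format.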
ATXN2 expr inh – ATXN2 expression inhibition. 360,000 tested, 0.72% active. HEK-293 ATXN2-luciferase reporter, luminescence, 24 h. Potency, µM (titrated, usually from 57 µM), without a hit: top-dose activity change, negative = inhibition, hits mostly inhibitors; also: % is scaled to controls: 0 for no effect and ±100 for the full control effect; nearly all actives have a fitted effect of over 55% in size
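ATXN2-luciferase reporter cells (luciferase flanked by upstream and downstream ATXN2 gene portions) were treated 24 h at 37 °C with compounds at up to 57 uM. SteadyGlo luminescence gave expression; GF-AFC fluorescence gave viability.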
* hit, by the source's call; i = inactive; ? = inconclusive; . = no result given; [ ] = another dose, or the depositor's remark. Calls follow the shape of the dose curve; as a rule, active = well fitted curve in the direction sought with a large enough effect; inconclusive = small, poorly fitted or top-dose-only effect, or another doubt; inactive = no such curve, though single readings can be large; an effect the other way counts as inactive or inconclusive. Potency is read from the fitted curve at half-maximal effect.

SMILES | TDP1 cell noCPT | HepG2 tox | ATXN viability | TGFb SMAD3 inh | DT40 TDP1 CPT | ATXN2 expr inh
O=C(Cn1sc2ccccc2c1=O)NC12CC3CC(CC(C3)C1)C2 | 1.8µM* | 5.6µM* | ? | ? | 1.5µM* | -33%
Cc1ccc(C)[n+](CC(=O)c2ccc(-c3ccccc3)cc2)c1 | 1.8µM* | -43% | i | ? | 2.6µM* | ?
Cc1ccc(CCNC(=O)C2CCN(Cc3nc(-c4ccccc4C)oc3C)CC2)cc1 | 18µM* | -22% | i | -21% | 13µM* | -4%
Cc1cc(C)cc(NC(=S)NCc2ccc3[nH]c4c(c3c2)CCCC4)c1 | 16µM* | -51% | ? | ? | ? | 5%
Nc1ncnc2c1ncn2[C@@H]1O[C@H](CNC(=O)[C@H](N)Cc2cscn2)[C@@H](O)[C@H]1O | -12% | 0% | i | -4% | 6% | -9%
CCOC(=O)C1CCCN(C(=O)c2cccc(N3C(=O)c4ccccc4C3=O)c2)C1 (centres undefined) | -24% | 4% | i | 19% | -1% | .
CCOc1ccccc1N1CC(c2nc3ccccc3n2CCCOc2ccccc2)CC1=O (centres undefined) | ? | -12% | i | 3% | -24% | -9%
Cc1ccc(N(Cc2cccs2)C(=O)c2ccc(OC(C)C)cc2)cc1 | ? | -50% | . | -17% | 21µM* | .
CC1=C(C(=O)Nc2ccc(Cl)cc2)C(C(C)C)n2nc(SCc3ccc(Cl)cc3)nc2N1 (centres undefined) | 23µM* | -23% | i | 5% | 16µM* | 0%
C[C@@H]1CN(Cc2ccc3c(c2)CN(Cc2cccc4cccnc24)CCO3)C[C@H](C)O1 | ? | . | i | . | 1%[9.04 µM] | .
CCOC(=O)c1c(NC(C)=O)c2c3c(sc2n1Cc1cccc(Cl)c1)CCCC3 | 15µM* | 2% | . | . | ? | .
O=[N+]([O-])c1ccc(Cl)c2c1C1C=CCC1C(c1ccccn1)N2 (centres undefined) | ? | -10% | ? | ? | 18µM* | -19%
O=C(CCC1CCCC1)Nc1cc(Cl)ccc1N1CCOCC1 | ? | -5% | i | 4% | ? | 0%
CS(=O)c1ccccc1-c1nc(-c2cccc(Cl)c2)no1 (centres undefined) | 16µM* | 4% | ? | -13% | ? | -21%[11.3 µM]
CCOC(=O)c1nc(Nc2ccc(C(=O)OC(C)C)cc2)c2ccccc2n1 | 4.1µM* | -30% | i | -6% | 5.2µM* | -16%
C/C(=N\NC(=O)Cc1ccc(O)cc1)c1cccnc1 | 20% | 10% | i | 73% | -25% | -2%
Cc1ccc(-n2nc3c(N4CCC(C(=O)NCc5ccc(C)o5)CC4)nnc(C)c3c2C)cc1 | ? | -27% | i | ? | 23µM* | ?
Cc1ccc2c3c(cccc13)-c1ccccc1C2=O | ? | -31% | i | -16% | -29% | 25%
CCN1CCN(Cc2c(O)ccc3cc(-c4ccc(OC)cc4)c(=O)oc23)CC1 | ? | -14% | . | 4% | ? | 8%
COc1ccc(S(=O)Cc2ccc(C(=O)NC3CC3)o2)cc1 (centres undefined) | 11% | 22% | i | 12% | 23% | .
COc1ccc(-n2ccnc2SCC(=O)c2c(N)n(C3CC3)c(=O)[nH]c2=O)cc1 | 1% | 7% | i | -15% | -6% | .
COc1ccc(C2c3c(-c4ccccc4O)n[nH]c3C(=O)N2CCc2ccccc2)cc1 (centres undefined) | 16µM* | -97% | . | ? | ? | .
O=C(CCl)NC(Cc1ccccc1)c1ccccc1 (centres undefined) | 23µM* | -24% | ? | -4% | 15µM* | ?
COc1ccc(-n2ccnc2SCC(=O)Nc2nnc(C)s2)cc1 | -7% | -32% | . | -25% | ? | .
Cc1cccc2cc(CN(CC3CCCO3)C(=O)c3cccc(F)c3)c(N(C)C)nc12 (centres undefined) | -5% | . | i | . | 3%[9.04 µM] | .
SMILES | TDP1 cell noCPT | HepG2 tox | ATXN viability | TGFb SMAD3 inh | DT40 TDP1 CPT | ATXN2 expr inh
O=C(Cc1ccccc1[N+](=O)[O-])NCC(O)c1ccc2c(c1)OCO2 (centres undefined) | -12% | 7% | i | -1% | -4% | 6%
COc1ccc(Nc2c([N+](=O)[O-])ccc3c2=NC2(CCCCC2)N=3)cc1 | 21µM* | 1% | ? | ? | ? | -29%
COC(=O)c1sc(-c2ccc(Cl)cc2)cc1N | -1% | -2% | i | 10% | 1% | 67%
Cc1ccc(SCCC(=O)OCC(=O)Nc2ccc(C(N)=O)cc2)cc1 | -4% | 0% | i | -4% | -12% | -5%
CC(=O)c1ccc(N2CCN(C(=O)CCS(=O)(=O)c3ccc4c(c3)NC(=O)CS4)CC2)cc1 | ? | -2% | i | 0% | 18µM* | .
O=C1c2ccccc2C(=O)C1c1ccc(Cl)cc1 | 2% | -4% | i | 11% | 3% | -2%
COc1cc(C(=O)OCC(=O)NC2CCCC2)cc(OC)c1OC | -1% | -10% | ? | 0% | 9% | -15%
CCSc1nnc(CNC(=O)C23CC4CC(CC(C4)C2)C3)n1C1CCCCC1 | 26µM* | -28% | i | -18% | 23µM* | 1%
Cc1ccc(C(=O)OC(C)C(=O)N(C)C2CCCCC2)cc1S(=O)(=O)N1CCCCC1 (centres undefined) | 23µM* | -31% | ? | ? | ? | .
c1coc(CNc2nc3sc4c(c3c3ncnn23)CCCC4)c1 | 12µM* | -13% | i | ? | ? | 10%
CCCCCCNC(=O)c1cc(S(=O)(=O)N2CCc3ccccc32)ccc1F | ? | -20% | i | -1% | ? | -5%
Cc1ccc2cc(C#N)c(N3CCN(C)CC3)nc2c1 | -11% | -2% | i | -16% | -5% | -9%
CN(CC(=O)Nc1ccc(F)cc1)CC(=O)NC1CCCCC1 | 3% | 13% | i | 3% | 7% | .
CCOc1ccc(N(CC(=O)Nc2ccccc2CC)S(=O)(=O)c2c(C)noc2C)cc1 | 3.7µM* | -21% | . | -15% | 4.6µM* | .
